In all, about 25,000 sequences were measured (“ln(normalized median fluorescence intensity)”: median about 6.7, highest 2% from about 10 on). Many of the other results were omitted from the sample, so the highest values are more common in it than they were.
System: PfHDP1 homeodomain (GST-tagged)
Assay: gcPBM binding intensity (ln(normalized median fluorescence intensity)); higher = stronger DNA binding
Outline: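 Binding of GST-tagged P. falciparum DNA-binding domains, expressed in E. coli and used at about 25 μg on average, was carried out for 1 h in 1× PBS containing 1% milk, 0.2 mg/ml BSA, 0.5% salmon testes DNA and 0.03% Triton X-100. The target was an Agilent 4 × 180k array of primer-extended double-stranded 36-bp intergenic genomic probes plus negative controls, read with Alexa488 anti-GST antibody at 488 nm. Binding intensity is the highest Masliner-normalised natural-log median intensity across replicate spots of either probe orientation.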

Row | Sequence | gcPBM binding intensity (ln)
1 | ATATATATAACAAAAGTGCATTAAGGGGATGCTATA | 8.66
2 | TATATGAAAATGTTCATACACACATAAAAAAAAAAA [CACACA_site3237] | 6.41
3 | ATATATATATTTAAGGTGCGATTTTGTTATATTTAA | 7.89
4 | TTGAACCTGATAAATACACACAATATAGATTTTTTT [CACACA_site7091] | 6.48
5 | ATAAAGATATGACACACACACATATTATAGATATAT [CACACA_site7434] | 6.69
6 | TACAATTTAAAACACACACACAATAATACATATATA [CACACA_site1251] | 6.89
7 | AAAATATAATATAATGCACACATAAACAAAAAAAAA [CACACA_site8161] | 10.1
8 | ATAAAAATTTATATATGTACTTAATTTTTAATTTTT [XGTACX_site7482] | 5.98
9 | TTAATTATAAGAAAAAGTACTCATTACATTATAGAA [XGTACX_site678] | 6.12
10 | TCAATAAATATACATACATGCATACATACATACATA [TGCATGCA_site197] | 6.53
11 | TATAATTATTTTTTCACACATATGTATTTATATATA [CACACA_site4205] | 7.05
12 | TTTAAAACCCTAAAAAAAAAAAAAAAAAAAAAAAAA [CACACA_negctrl_site1212] | 6.26
13 | TATATATCAATATGCACACACAAGAAGTAATTATAA [CACACA_site7487] | 9.74
14 | CACATATACTTCTGTGCACACGAATATTTTTCTTCT [CACACA_site1408] | 11.2
15 | GCACTAAAAAAATAAACACACAGATTTATATAATAT [CACACA_site1381] | 6.5
16 | TCATAACAACTTTGTGTGCACATAAAACATGTATAT | 11
17 | GGAACTTATTTTTATACACACATATGTGCATATTAT [CACACA_site629] | 10.8
18 | TTTATATTAATTGATGTGCACTGAAATATTTGTCCA [GTGCAC_site9655] | 9.08
19 | AAGTTGAAATAATGTGCACACATTTTTTTTTTTTTT [CACACA_site3368] | 9.16
20 | ATGTATGCAAAAATGGTGCATATTAAATGTATAACA [GTGCAC_site9722] | 10.5

Row | Sequence | gcPBM binding intensity (ln)
21 | AAAGTAAATTTAAGCACACACAACGAATTTTTATAC [CACACA_site1959] | 6.84
22 | AATGTGTTCATATATGCACACGCATATATATTATTG [CACACA_site9274] | 9.95
23 | ATTTATATGAAAATATGTACTTATATAAATTTATTT [XGTACX_site53] | 6.23
24 | TATTTATTGTGACACTTTTATTATTTTATGATAAAA [CACACA_negctrl_site37] | 6.6
25 | TTTGTTTTATCTTATATGCACACGATAAAAAAAAAA [CACACA_site2673] | 9.69
26 | TTTTTTAATATATTATTATAAATATTTTTTATGTGT [GTGCAC_negctrl_site712] | 6.46
27 | AAGTTTTCTTAAAGATGTACTTTTTAAAAATAAAAT [XGTACX_site3063] | 6.15
28 | TATACATATTTTATAGCACACAAATAATAATATGTA [CACACA_site8129] | 6.63
29 | TGTATATGGTTTGTGCAAAAATTTATTAATGTGTAA [TGCATGCA_negctrl_site374] | 10.1
30 | GAATGCCTTGAAAATAGTACAATTAAGAAAAAATAC [XGTACX_site8002] | 6.53
31 | ATAAATCCCAAAACCTTGCAAGACAACGTTTGATCA [CACACA_negctrl_site1327] | 6.57
32 | CTATAATATTAGTGCACACACAAAAATGTACTAAAC [CACACA_site6442] | 10.6
33 | TCTTCTTTTTTTTTTTTGTATTATTATAAATATTAT [CACACA_negctrl_site1668] | 6.53
34 | CAAAATATTTTTATAACACACATATATATAATGTGC [CACACA_site4767] | 6.52
35 | TGTTAAAATTATTTGGTGCACTTGTTTTACCTTATT | 9.92
36 | ATATTTTTATATAATGAACACACATATTATATCATT [CACACA_site8446] | 6.22
37 | CATATATATTTGTTCACACACACACTAATAAAAAAA [CACACA_site8787] | 6.85
38 | ATATAATTTATGTGCACACACTCCTATTTTTAGCTT [CACACA_site50] | 11.3
39 | CATTTTGTTTTAAAGTGTACATTATGTAATATAAAA [XGTACX_site647] | 6.54
40 | TCAAAAGAATAATTGGTGCAAATTATATAATATAAT [GTGCAC_site9804] | 10.5

Row | Sequence | gcPBM binding intensity (ln)
41 | TGTGCTCAAAATTATGCACACACCTAAAATTAATTT [CACACA_site8950] | 10.7
42 | ATATATGAAAATATATGTACACAACATATAAAATAG [XGTACX_site5132] | 6.63
43 | AATATATATTTATAAACACACACCAAAATTTGTGCT [CACACA_site3091] | 6.82
44 | AATATTTATGGGTGCACACAAACATACATATATATA [CACACA_site3395] | 10
45 | TTTCTAATTCTTAGTGGTACACAGTTCTGCTGATAT [XGTACX_site2391] | 6.09
46 | CCATTTTAAATATGCACACAGATGCACTAACCCATT [CACACA_site1883] | 9.9
47 | TTTTGAAGTAATACATGTACTTAAATTACTAAAAAA [XGTACX_site1955] | 6.04
48 | TGTATGTATTAATGCGCACACAAAAAATAACAATAT [CACACA_site1848] | 7.88
49 | CATTTATATAAAGAATGTACACACAGAAATGCACAC [XGTACX_site4718] | 9.03
50 | TTTTTGAGTGCACATACACACAGACATACATTTAAA [CACACA_site5813] | 10.4
51 | TAATATATCTATAATACACACTATTCTAATCACATA [CACACA_site6731] | 6.49
52 | ATATCAAACTAGAATGTGCGCATGCATTCAAGTTTT | 6.54
53 | TTTTGTTATTTTTGTATGCACTACATATTATTATAT | 8.89
54 | TATACATATGTATGCACACATACATACCCATATAAT [CACACA_site5842] | 9.42
55 | TTTTTTTTTCCGTGTTGTACAAAAAAAAAGATTTTG [XGTACX_site3925] | 6.21
56 | TTTTTTATTGTGATACGTATATTATTTTATGATTAA [GTGCAC_negctrl_site202] | 6.82
57 | TTTTTTGTTAAGTTGGTGCAAACAATAGTTATTGAC | 10.7
58 | ATATGCACTCATTGTGCACACGCATATTACGAAAAG [CACACA_site2637] | 11.6

— the supplement of paper PMC11417369
